These results are taken from PubChem BioAssay (NCATS).

SMILES strings stand for the structures. Values joined by “and” are separate entries in the source; they are usually repeats but may differ in a detail not shown here. Identical values can stand only once. Records with an inconclusive call do not appear. Active and inactive are the calls of the source. Unless noted, calls follow the shape of the dose curve; as a rule, active = well fitted curve in the direction sought with a large enough effect; inconclusive = small, poorly fitted or top-dose-only effect, or another doubt; inactive = no such curve, though single readings can be large; an effect the other way counts as inactive or inconclusive.

A short description of test [1]: Cell Viability - Jurkat (AID 426;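 active = dose-dependent loss of cell ATP signal giving a full or clear fitted curve, ranked by lower potency value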; also: potency is read from the fitted curve at half-maximal effect). To be noted: qHTS. The gist of the method:
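Jurkat (clone E6-1, human T-cell leukemia) cells, 5000/well in complete medium, were exposed to compound for 40 hr at 37 °C. Viability was read as intracellular ATP by CellTiter-Glo luminescence; AC50 came from Hill fits of concentration-response data.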

The nature of test [2]: Cell Viability - Hek293 (AID 427;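 active = compounds whose dose-response curve shows a full or clear partial loss of cell viability, called from curve shape rather than a numeric limit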;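 also: potency is read from the fitted curve at half-maximal effect; cells exposed to compound for 40 hours at 37 °C before reading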). As to conditions: qHTS. The gist of the method:
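HEK293 cells in complete medium were exposed to compound for 40 hr at 37 °C, then cellular ATP was read by CellTiter-Glo luminescence. Data were normalized to DMSO (basal) and 100 uM tamoxifen (100% inhibition), and AC50 came from Hill fits.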

The nature of test [3]: MultiTox-Fluor Cytotoxicity Assay - LYMP1-001 - Live Cells (AID 947).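 Also: 0% = DMSO only and full inhibition = tetraoctylammonium bromide control.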 As to conditions: LYMP1-001 lymphoblastoid cells, live-cell protease fluorescence viability; series mostly up to 92.2 µM.
Test [4] can be described thus: Cell Viability - LYMP2-004 (AID 966).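 Also: plate controls were DMSO only for no effect and tetraoctylammonium bromide control for full effect; nearly all actives have a fitted effect of over 65% in size.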 As to conditions: LYMP2-004 lymphoblastoid cell viability, qHTS; series mostly up to 92.2 µM. The gist of the method: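 Human lymphoblastoid cells (2500/well) in complete medium were treated with compounds for 24 hr at 37 C, then intracellular ATP was measured by CellTiter-Glo luminescence. AC50 values came from Hill-equation fits of concentration-response data.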

The target of test [5] is Estrogen receptor (Homo sapiens) (UniProt P03372). Nature of the test: qHTS assay for small molecule antagonists of estrogen receptor alpha signaling (AID 588513; active = well fitted curve in the direction sought with a large enough effect in the signal ratio, with a control signal flat, not every such curve was filed as active; the % refers to the signal ratio; also: % is scaled to controls: 0 for no effect and ±100 for the full control effect). To be noted: ER-alpha-UAS-bla HEK293, beta-lactamase ratio, antagonist mode; series mostly up to 76.9 µM. The procedure, abridged: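 ER-alpha-UAS-bla GripTite HEK 293 cells in medium with 2% charcoal/dextran-treated FBS were preincubated 4 h at 37 C, dosed with compound (1:2 titration), stimulated with 0.5nM 17-beta-estradiol for 18 h, then read by CCF4 beta-lactamase fluorescence.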

Test [6] has the same target. In words: qHTS assay for small molecule agonists of estrogen receptor alpha signaling (AID 588514; calls by dose curve;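 also: 0% = vehicle only and 100% = reference agonist; nearly all actives have a fitted effect of over 70% in size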). To be noted: ER-alpha-UAS-bla HEK293, beta-lactamase ratio, 18 h; series mostly up to 76.8 µM. The gist of the method: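 ER-alpha-UAS-bla GripTite HEK 293 cells in medium with 2% charcoal/dextran-treated FBS were treated with compound titrations at 37 C for 18 hrs; beta-lactamase reporter read by CCF4 fluorescence after 2 hrs at RT.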

The target in test [7] is Glucocorticoid receptor (Homo sapiens) (UniProt P04150). Nature of the test: qHTS assay for small molecule agonists of glucocorticoid receptor signaling (AID 588532; active = well fitted curve in the direction sought with a large enough effect in the signal ratio, with a control signal flat; the % refers to the signal ratio;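 also: 100% = dexamethasone at 0.1 µM and 0% = DMSO only wells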). As to conditions: HeLa MMTV-bla, beta-lactamase ratio, agonist, 18 h; stronger effect = higher value; percent of dexamethasone control, DMSO zero. The gist of the method:
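MMTV-bla HeLa, beta-lactamase reporter; medium with 1% charcoal/dextran-stripped FBS; cpds up to 92 uM, 18 h, 37 C; CCF4 readout 460/530 nm; Hill fit → EC50, efficacy vs 0.1 uM dexamethasone = 100%.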

The target is the same in test [8]. Nature of the test: qHTS assay for small molecule antagonists of glucocorticoid receptor signaling (AID 588533; active = well fitted inhibition curve with a large enough effect in the signal ratio, with a control signal flat, not every such curve was filed as active; the % refers to the signal ratio;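 also: cells stimulated with 2 nM dexamethasone as agonist; % is scaled to controls: 0 for no effect and ±100 for the full control effect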). To be noted: HeLa MMTV-bla, GRE beta-lactamase ratio, antagonist mode, 18 h; series mostly up to 76.8 µM. The procedure, abridged: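 Antagonist-mode qHTS: compound titrations added to GRE-bla HeLa cells, then dexamethasone 2 nM final; 18 h, 37 C. CCF4 FRET fluorescence normalized to dexamethasone and DMSO; IC50 from Hill fit.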

Test [9] can be described thus: qHTS assay for small molecule antagonists of peroxisome proliferator-activated receptor delta signaling (AID 588535; active = well fitted inhibition curve with a large enough effect in the signal ratio, with a control signal flat, not every such curve was filed as active; the % refers to the signal ratio;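 as to max response: cells co-treated with a PPAR-delta agonist as stimulator during compound exposure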). As to conditions: HEK293T PPARd-UAS-bla, beta-lactamase FRET ratio, 18 h; 460 nm channel. The gist of the method:
(§1)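 GeneBLAzer PPAR-delta-UAS-bla HEK293T cells in medium with 2% charcoal/dextran FBS were preincubated 5 hrs at 37 C, then given compounds, incubated 18 hrs at 37 C, and read by CCF4 beta-lactamase fluorescence; IC50 from Hill fits.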

Test [10] addresses Peroxisome proliferator-activated receptor delta (Homo sapiens) (UniProt Q03181). The test is described as above. As to conditions: HEK293T PPARd-UAS-bla, beta-lactamase FRET ratio, 18 h; series mostly up to 76.7 µM. The procedure, abridged: as §1
Test [11] deals with Peroxisome proliferator-activated receptor gamma (Homo sapiens) (UniProt P37231). In words: qHTS assay for small molecule agonists of peroxisome proliferator-activated receptor gamma signaling (AID 588536; active = well fitted curve in the direction sought with a large enough effect in the signal ratio, with a control signal flat, not every such curve was filed as active; the % refers to the signal ratio;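 also: 0% = DMSO basal wells and 100% = rosiglitazone at 2 µM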). To be noted: HEK293 PPARg-UAS-bla, beta-lactamase ratio, 16 h, percent of rosiglitazone response, DMSO as zero; series mostly up to 76.7 µM. The gist of the method: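 GeneBLAzer PPAR-gamma-UAS-bla HEK293 cells in 1% charcoal/dextran-treated FBS medium were treated 16 h at 37 C with compounds. Beta-lactamase activity was read by CCF4 ratio (460/530 nm). Response was normalized to 2 uM rosiglitazone (100%) and DMSO, then Hill-fitted for EC50 and efficacy.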

Test [12] has as its target Retinoic acid receptor RXR-alpha (Homo sapiens) (UniProt P19793). Nature of the test: qHTS assay for small molecule agonists of retinoid X receptor alpha signaling (AID 588544; calls by dose curve;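 also: 0% = DMSO basal wells and 100% = reference agonist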). To be noted: HEK293T RXRa-UAS-bla, beta-lactamase reporter, 18 h; series mostly up to 76.7 µM.
A short description of test [13]: qHTS assay for small molecule agonists of the antioxidant response element (ARE) signaling pathway (AID 651741; active = well fitted activation curve with a large enough effect in the signal ratio; the % refers to the signal ratio; also: potency is read from the fitted curve at half-maximal effect; as to activation: % of control where 0% means no effect). To be noted: HepG2 ARE-bla reporter, beta-lactamase FRET ratio, 16 h; series mostly up to 96 µM. The gist of the method:
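ARE-bla HepG2 cells (beta-lactamase reporter under ARE control) were plated at 2,000 cells/well, preincubated 5 h at 37 C/5% CO2, then treated with DMSO-dissolved compounds for 16 h at 37 C; LiveBLAzer B/G FRET substrate added, fluorescence read after 2 h at room temperature.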

A short description of test [14]: qHTS assay for small molecule disruptors of the mitochondrial membrane potential - 5 hr assay (AID 651755; calls by dose curve; also: nearly all actives have a fitted effect of over 40% in size; also: potency is read from the fitted curve at half-maximal effect). To be noted: JC-1-type ratio dye; series mostly up to 92.2 µM. The procedure, abridged:
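HepG2 cells, attached overnight at 37C, were exposed to compound or DMSO for 5 hr at 37C, 5% CO2. Mito-MPS dye was then added for 30 min, and fluorescence read at 490/535 nm (monomers) and 540/590 nm (aggregates).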

Test [15] can be described thus: qHTS assay for environmental chemicals that activate the Aryl hydrocarbon Receptor (AhR) signaling pathway (AID 651777). Also: nearly all actives have a fitted effect of over 15% in size. Also: potency is read from the fitted curve at half-maximal effect. As to activation: % of control where 0% means no effect. To be noted: 1A2-DRE human hepatoma cells, luciferase, 24 h; activation: stronger effect = higher value. The procedure, abridged: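 Human hepatoma 1A2-DRE cells, stably carrying a dioxin response element and CYP1A2 promoter driving luciferase, were exposed to compounds for 24 hr at 37 C and 5% CO2. Luciferase signal was then read after 30 min One-Glo at room temperature.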

The nature of test [16]: qHTS assay for small molecule agonists of the antioxidant response element (ARE) signaling pathway measured by Nrf2-dependant transcriptional activity (AID 720636; active = well fitted curve in the direction sought with a large enough effect in the repeat runs; an effect the other way counts as inactive or inconclusive; also: % of control where 0% means no effect). To be noted: ARE-luc HepG2, Nrf2 luciferase reporter, 16 h; series mostly up to 92.4 µM. The gist of the method: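 ARE-luc HepG2 cells carrying an Nrf2-responsive luciferase reporter were plated in medium with 1% dialyzed FBS, left 6 hr at 37 C to attach, then exposed to compound for 16 hr. Luciferase luminescence was read after ONE-Glo addition.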

Test [17] is described as follows: Cell Viability - NIH 3T3 (AID 541). Also: nearly all actives have a fitted effect of over 25% in size. Also: potency is read from the fitted curve at half-maximal effect.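 As to activity change, negative = cytotoxicity: plate controls were DMSO alone for no effect and tamoxifen positive control for full effect.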 To be noted: NIH 3T3 cell viability, qHTS; activity change, negative = cytotoxicity: at 92.2 µM (top of the series). The procedure, abridged: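 NIH 3T3 mouse embryo fibroblasts (1000 cells/well) were plated in complete medium and treated with compound for 40 hr at 37 °C. Viability was read as intracellular ATP by CellTiter-Glo luminescence; AC50 values came from Hill-equation fits of concentration-response data.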

Test [18] is described as follows: Cell Viability - H-4-II-E (AID 543). Also: nearly all actives have a fitted effect of over 35% in size. Also: potency is read from the fitted curve at half-maximal effect. As to conditions: H-4-II-E rat hepatoma viability; series mostly up to 92.2 µM. The procedure, abridged: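 Rat hepatoma H-4-II-E cells (1500/well) were plated, incubated 5 hr at 37 °C, then exposed to compounds for 40 hr at 37 °C. Cellular ATP was read by CellTiter-Glo luminescence; AC50 came from Hill-equation fits of concentration-response data.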

The target in test [19] is Peroxisome proliferator-activated receptor gamma (Homo sapiens) (UniProt P37231). In words: qHTS assay for small molecule antagonists of peroxisome proliferator-activated receptor gamma signaling (AID 588537; active = well fitted inhibition curve with a large enough effect in the signal ratio, with a control signal flat, not every such curve was filed as active; the % refers to the signal ratio;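 also: reporter cells co-stimulated with 50 nM rosiglitazone agonist during compound treatment; % of control where 0% means no effect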). To be noted: HEK293 PPARg-UAS-bla, beta-lactamase ratio, antagonist mode; series mostly up to 76.8 µM. The procedure, abridged: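 PPAR-gamma-UAS-bla HEK293 cells (3000/well, 1% charcoal/dextran-stripped FBS) were preincubated 6-6.5 h at 37 C, given titrated compounds, then stimulated with 50 nM rosiglitazone for 16 h. Beta-lactamase activity was read with CCF4 dye; IC50 came from Hill fits.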

Sequence of Estrogen receptor (Homo sapiens) (P03372 whole entry, looked up): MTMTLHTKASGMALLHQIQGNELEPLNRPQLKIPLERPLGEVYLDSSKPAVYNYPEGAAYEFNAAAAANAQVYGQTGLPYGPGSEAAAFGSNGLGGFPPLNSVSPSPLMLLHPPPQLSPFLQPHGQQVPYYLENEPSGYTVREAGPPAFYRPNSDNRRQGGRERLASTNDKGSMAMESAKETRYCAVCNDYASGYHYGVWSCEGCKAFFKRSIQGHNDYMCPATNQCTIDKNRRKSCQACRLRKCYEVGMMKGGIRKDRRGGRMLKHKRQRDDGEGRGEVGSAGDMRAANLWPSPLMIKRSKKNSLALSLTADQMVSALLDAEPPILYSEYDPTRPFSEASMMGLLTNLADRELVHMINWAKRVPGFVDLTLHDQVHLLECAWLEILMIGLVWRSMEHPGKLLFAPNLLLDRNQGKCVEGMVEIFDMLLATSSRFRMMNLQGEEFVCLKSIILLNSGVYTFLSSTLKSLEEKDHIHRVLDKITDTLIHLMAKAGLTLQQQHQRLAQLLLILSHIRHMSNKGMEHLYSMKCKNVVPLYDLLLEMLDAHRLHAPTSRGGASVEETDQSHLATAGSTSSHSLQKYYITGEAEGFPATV
Sequence of Glucocorticoid receptor (Homo sapiens) (P04150 whole entry, looked up): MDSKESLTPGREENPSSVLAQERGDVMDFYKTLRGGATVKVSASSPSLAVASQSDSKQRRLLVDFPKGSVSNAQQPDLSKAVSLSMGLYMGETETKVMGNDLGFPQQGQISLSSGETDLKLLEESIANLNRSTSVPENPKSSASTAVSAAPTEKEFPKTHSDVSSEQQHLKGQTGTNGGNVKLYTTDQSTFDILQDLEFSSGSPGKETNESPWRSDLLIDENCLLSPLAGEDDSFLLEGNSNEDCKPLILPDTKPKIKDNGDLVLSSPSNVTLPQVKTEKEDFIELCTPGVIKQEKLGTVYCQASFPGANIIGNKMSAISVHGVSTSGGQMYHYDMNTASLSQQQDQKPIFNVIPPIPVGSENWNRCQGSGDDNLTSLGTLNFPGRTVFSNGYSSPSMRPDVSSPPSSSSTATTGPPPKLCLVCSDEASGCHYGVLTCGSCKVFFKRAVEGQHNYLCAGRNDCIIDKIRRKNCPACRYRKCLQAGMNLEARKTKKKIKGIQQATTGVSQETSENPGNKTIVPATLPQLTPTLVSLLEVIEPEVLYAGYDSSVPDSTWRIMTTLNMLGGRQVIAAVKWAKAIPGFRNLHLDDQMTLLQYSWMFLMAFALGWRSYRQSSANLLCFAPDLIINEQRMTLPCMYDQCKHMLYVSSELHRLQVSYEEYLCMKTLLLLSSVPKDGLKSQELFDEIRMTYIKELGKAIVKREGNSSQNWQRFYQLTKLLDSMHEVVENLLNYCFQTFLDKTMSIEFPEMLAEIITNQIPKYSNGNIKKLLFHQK
Sequence of Retinoic acid receptor RXR-alpha (Homo sapiens) (P19793 whole entry, looked up): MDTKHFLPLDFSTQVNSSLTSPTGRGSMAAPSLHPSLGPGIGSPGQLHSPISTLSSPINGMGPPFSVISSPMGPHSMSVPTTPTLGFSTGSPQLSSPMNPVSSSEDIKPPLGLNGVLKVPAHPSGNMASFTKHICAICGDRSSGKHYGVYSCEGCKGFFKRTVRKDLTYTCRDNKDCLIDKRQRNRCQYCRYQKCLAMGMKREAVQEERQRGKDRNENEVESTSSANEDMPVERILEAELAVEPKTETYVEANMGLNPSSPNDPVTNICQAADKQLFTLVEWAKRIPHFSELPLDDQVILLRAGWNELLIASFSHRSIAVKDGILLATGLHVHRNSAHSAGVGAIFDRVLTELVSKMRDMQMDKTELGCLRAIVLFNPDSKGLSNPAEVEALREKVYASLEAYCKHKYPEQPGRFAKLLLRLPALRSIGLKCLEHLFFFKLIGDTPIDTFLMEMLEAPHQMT
Sequence of Peroxisome proliferator-activated receptor delta (Homo sapiens) (Q03181 whole entry, looked up): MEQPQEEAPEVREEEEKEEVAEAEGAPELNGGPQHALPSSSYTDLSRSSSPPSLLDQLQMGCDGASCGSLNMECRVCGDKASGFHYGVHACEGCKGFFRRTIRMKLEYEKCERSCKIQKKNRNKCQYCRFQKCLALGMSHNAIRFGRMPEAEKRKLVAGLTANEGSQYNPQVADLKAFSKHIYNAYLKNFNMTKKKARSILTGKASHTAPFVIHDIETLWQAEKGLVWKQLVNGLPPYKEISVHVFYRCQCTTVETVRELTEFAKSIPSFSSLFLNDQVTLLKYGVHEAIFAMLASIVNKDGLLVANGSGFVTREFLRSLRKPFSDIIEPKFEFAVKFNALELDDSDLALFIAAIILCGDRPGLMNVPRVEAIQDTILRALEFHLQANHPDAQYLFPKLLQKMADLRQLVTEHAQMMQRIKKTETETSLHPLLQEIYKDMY
Sequence of Peroxisome proliferator-activated receptor gamma (Homo sapiens) (P37231 whole entry, looked up): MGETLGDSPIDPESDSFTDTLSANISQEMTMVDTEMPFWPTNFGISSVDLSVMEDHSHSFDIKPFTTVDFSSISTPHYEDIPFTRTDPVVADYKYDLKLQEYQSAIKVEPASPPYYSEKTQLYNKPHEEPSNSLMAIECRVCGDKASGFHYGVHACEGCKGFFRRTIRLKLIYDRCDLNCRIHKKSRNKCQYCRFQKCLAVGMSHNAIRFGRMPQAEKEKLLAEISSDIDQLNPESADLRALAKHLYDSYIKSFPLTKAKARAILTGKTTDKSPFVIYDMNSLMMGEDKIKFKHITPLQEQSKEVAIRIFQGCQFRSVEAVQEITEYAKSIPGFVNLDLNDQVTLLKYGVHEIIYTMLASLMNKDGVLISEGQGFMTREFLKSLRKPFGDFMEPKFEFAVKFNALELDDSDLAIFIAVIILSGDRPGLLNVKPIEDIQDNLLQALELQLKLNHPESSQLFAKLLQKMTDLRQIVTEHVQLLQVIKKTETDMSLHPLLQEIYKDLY

Consider `C=C(Cl)CCl`, for which the Potency in test [1] and in test [2] was > 92 µM (inactive) each time. Further, the compound was called inactive in test [3], in test [8], in test [10], in test [11] and in [12]. The Potency entry in test [4], in test [5], in test [6], in test [13] and in test [14] was “inactive” each time. The activation in test [7] was -2.96% (inactive). The max response in test [9] stood at 15.9%.

Turning to `Oc1cc(Cl)c(Cl)c(Cl)c1Cl`, the Potency in test [1] was 54.1 µM (active); in test [13], 11.9 µM (active). In addition, the outcome in [3] was inactive. Besides, the Potency result in test [4] and in test [16] was “inactive” throughout. In addition, the activation in [7] is 5.92% (inactive); in test [15], 4.37% (inactive).

As for `c1ccc2c(c1)ccc1cc3c(ccc4ccccc43)cc12`, the Potency in test [13] was 2.37 µM (active).

Regarding `Nc1ccc(-c2ccc(N)c(Cl)c2)cc1Cl`, the Potency in test [1] is 19 µM (active); in test [17] it was 15.8 µM (active); in [18], 31.6 µM (active); in test [13], 5.31 µM (active) and 12.2 µM (active); in [14], 37.6 µM (active); in test [15] it was 44.7 µM (active). Besides, the compound was classed as inactive in [3] and in test [11]. Moreover, the Potency result in [4] and in test [19] was “inactive” in each case. Further, the activation in test [7] is -5.3% (inactive) and -4.62% (inactive).

Turning to `CCN(N=O)C(N)=O`, in [2], the Potency is > 92 µM (inactive). The Potency entry in [17], in [18], in test [4], in [5], in test [6] and in [19] was “inactive” in each case. For the same compound, the Potency result in [14] and in test [16] was “inactive” in each case. Besides, the result in test [3], in [10], in test [11] and in [12] was inactive. Besides, in test [7], the activation was -3.98% (inactive). In addition, the max response in [9] was -10.7%.

Regarding `[C-]1=CC=CC1.[C-]1=CC=CC1.[Cl-].[Cl-].[Ti+4]`, the Potency in [1] is 55.7 µM (active). In addition, the activity change, negative = cytotoxicity in test [17] was -86.5% (active). The Potency entry in test [18] is “inactive”. Further, the compound was called inactive in [3]. Also, in test [15], the activation was 0.145% (inactive).

As for `CN1CSC(=S)N(C)C1`, the Potency in [1] is 57.6 µM (active); in test [17] it was 1.26 µM (active); in test [13], 42.2 µM (active) and 27.3 µM (active). Moreover, the Potency result in test [5], in test [6], in test [19], in test [14] and in test [16] was “inactive” in each case. The activation was 6.16% (inactive) in test [7]; -0.101% (inactive) and -0.0706% (inactive) in test [15]. The outcome in test [8] and in [11] was inactive.

Turning to `CCCCCCCCCCCOC(=O)c1ccccc1C(=O)OCCCCCCCCCCC`, in test [1], the Potency is > 92 µM (inactive). Moreover, the Potency entry in test [18], in test [5], in [6], in test [19], in test [13] and in test [16] was “inactive” throughout. Further, the compound was classed as inactive in test [3], in test [8], in test [10], in test [11] and in test [12]. The activation is 3.4% (inactive) in test [7] and -2.18% (inactive) in test [15]. The max response in [9] was -38.8%.

On to `Cl/C=C\Cl`, for which the Potency in [1] is > 92 µM (inactive). For the same compound, the Potency entry in test [18], in test [4], in test [5] and in test [6] was “inactive” in each case. In addition, in test [7], the activation was 16.7% (inactive). Further, the result in [8], in test [10] and in [12] was inactive. Also, the max response in test [9] was -22.4%.

With `C=CC(=O)OCCO`, the Potency in test [17] was 31.6 µM (active); in test [13] it was 37.6 µM (active). Besides, the compound was classed as inactive in [3], in test [10] and in test [12]. Besides, the activation in test [7] was 19.7% (inactive). Moreover, in test [9], the max response is -1.31%. In addition, the Potency entry in test [14] and in [16] was “inactive” throughout.

Regarding `O=[N+]([O-])c1cccc(CCl)c1`, the values for the Potency in test [2], in test [18] and in test [13] were > 92 µM (inactive), 50.1 µM (active) and 42.2 µM (active), respectively. In addition, in [17], the activity change, negative = cytotoxicity was -132% (active). Also, the call in [3] and in test [8] was inactive. Moreover, the Potency entry in [4] and in test [14] was “inactive” in each case. In addition, the activation in test [7] was 5.78% (inactive).

`c1ccc2c(c1)-c1cccc3c1c-2cc1ccccc13`: the Potency result in [5] was “inactive”. Further, the Potency in [13] was 10.6 µM (active) and 6.11 µM (active); in [15] it was 10 µM (active).
